A selection: hits, their analogues and other compounds. The true share with any hit is near 5.1%.
CRFR2-BP antag = CRF-BP/CRF-R2 complex antagonism; HEK293 CRF-R2/CRF-BP, CRF-induced calcium fluorescence; inhibition, % at 11.8 µM; hit rate 0.59% among 350,000; AID 588475;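 active means inhibition of the ligand-induced calcium signal above about 50% at the single tested concentration, limit read from the data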
NR3A LBD binder = modulates the human NR3A ligand-binding domain; NR3A LBD differential scanning fluorimetry, Tm shift; 0% = protein alone, 100% = glycine-bound protein; Tm shift relative to glycine control, % at 25 µM; hit rate 2.5% among 340,000; AID 1259313;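 active means melting temperature shift of at least 10% of the positive control shift, at one fixed dose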
ANO1 block = blocks the mouse calcium-activated chloride channel TMEM16A. normalized B-score (activity score, 25-100; higher = stronger inhibition) at 10 µM. Q8BHY3. hit rate 1.2% among 310,000. HEK293 TMEM16A/YFP iodide influx fluorescence, ionomycin;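 active means ratio plate-corrected score three or more library SD toward inhibition, starting fluorescence score within five deviations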;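 further: score derived from kinetic fluorescence span divided by baseline fluorescence per well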
Target sequence (Q8BHY3 whole entry, looked up): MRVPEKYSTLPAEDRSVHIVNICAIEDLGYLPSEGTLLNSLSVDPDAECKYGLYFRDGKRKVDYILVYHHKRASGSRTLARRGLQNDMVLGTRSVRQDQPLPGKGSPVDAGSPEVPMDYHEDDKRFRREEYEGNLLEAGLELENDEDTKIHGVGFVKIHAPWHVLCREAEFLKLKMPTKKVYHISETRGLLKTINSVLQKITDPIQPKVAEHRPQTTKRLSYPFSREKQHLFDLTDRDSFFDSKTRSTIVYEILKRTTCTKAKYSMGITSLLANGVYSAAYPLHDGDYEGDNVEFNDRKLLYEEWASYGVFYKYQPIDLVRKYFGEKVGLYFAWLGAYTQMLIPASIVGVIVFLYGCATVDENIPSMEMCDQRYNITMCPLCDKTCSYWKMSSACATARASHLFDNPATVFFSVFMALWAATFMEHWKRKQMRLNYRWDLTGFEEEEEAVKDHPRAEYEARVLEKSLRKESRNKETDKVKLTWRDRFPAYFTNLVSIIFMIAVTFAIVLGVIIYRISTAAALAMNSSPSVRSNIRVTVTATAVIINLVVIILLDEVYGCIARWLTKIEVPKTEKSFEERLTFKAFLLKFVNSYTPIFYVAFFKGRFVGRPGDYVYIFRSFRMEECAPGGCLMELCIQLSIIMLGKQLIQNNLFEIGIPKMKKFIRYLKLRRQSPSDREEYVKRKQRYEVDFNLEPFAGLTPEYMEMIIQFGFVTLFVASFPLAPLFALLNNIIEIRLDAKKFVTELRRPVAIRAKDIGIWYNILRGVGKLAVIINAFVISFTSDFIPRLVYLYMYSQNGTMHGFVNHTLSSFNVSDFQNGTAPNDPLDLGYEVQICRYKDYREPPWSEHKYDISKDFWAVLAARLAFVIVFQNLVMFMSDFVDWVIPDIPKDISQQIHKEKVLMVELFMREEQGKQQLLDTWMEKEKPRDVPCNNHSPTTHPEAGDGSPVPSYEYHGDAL
TMEM16A act = activates or potentiates the mouse TMEM16A chloride channel; Q8BHY3; HEK293 TMEM16A/YFP-H148Q/I152L, iodide quench fluorescence; hits give low values; B-score at 10 µM; hit rate 0.3% among 340,000; AID 623877;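 active means fluorescence-ratio B-score plate-corrected deviation score at least 3 library SD below zero, with starting fluorescence score within 5 deviations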;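 further: channel opened by trigger with iodide after compound preincubation; score built on the fluorescence ratio of max minus min over baseline; more negative score means more quench and so TMEM16A activation or potentiation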
CRFR2-BP ag = agonists of human CRF-binding protein/CRF-R2 receptor complex. hit rate 0.46% among 350,000. HEK293 CRF-R2/CRF-BP, calcium dye fluorescence (FLIPR); percent of saturating CRF peptide response. AID 588473. activation, % at 13.2 µM;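 active means activation of at least 50%, plus an integration ratio under a set limit after plate pattern correction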;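 further: plate controls were neutral control wells without compound for no effect and CRF at EC100 for full effect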
MPTP inh = permeability transition pore inhibition | inhibition, % at 10 µM | isolated mouse mitochondria, Ca2+ swelling absorbance, 30 min | hit rate 1.4% among 360,000;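 active means inhibition of 50% or more, scaled per plate between neutral and stimulator controls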;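 further: 0% = DMSO wells given calcium and 100% = 1 mM EGTA wells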
MPTP counter = mitochondrial membrane potential, counter-screen; shares compounds with MPTP inh; isolated mitochondria, Rhodamine 123 fluorescence; inhibition, % at 10 µM; hit rate 78% among 5,000; in the data active means inhibition above about 22%;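 further: 0% = DMSO vehicle and 100% = positive control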
MPTP swell DR = MPTP inhibition, dose response swelling confirmation | shares compounds with MPTP inh | isolated mitochondria swelling, absorbance | IC50, µM | hit rate 58% among 780; in the data active means IC50 below about 20 µM
MPTP counter DR = MPTP inhibitor counter-screen activity, dose response | shares compounds with MPTP inh | isolated mitochondria counterscreen, fluorescence read-out | IC50, µM | hit rate 49% among 780 | AID 651564; in the data active means IC50 below about 80 µM
Starred values were filed as active, the others as inactive; i = inactive; · = not tested or not shown.

SMILES	CRFR2-BP antag	NR3A LBD binder	ANO1 block	TMEM16A act	CRFR2-BP ag	MPTP inh	MPTP counter	others
COc1ccc(-c2cc3ccccc3n2CC(O)CNCCO)cc1 (stereo unspecified)	-1	0	i	i	1	54*	-18	MPTP swell DR=10*;MPTP counter DR=>80
Cc1nc2ccc(S(=O)(=O)Nc3cccc(-c4nc5cccnc5s4)c3C)cc2s1	-43	-7	i	i	1	98*	88*
COc1ccc(C2=Nc3ccccc3N(C(=O)c3ccc4c(c3)OCO4)C2C(=O)Nc2c(C)cccc2C)cc1 (stereo unspecified)	·	·	·	·	·	1	·
Cc1cccc(C(=O)N2CCC[C@H]2C(=O)N2CCC[C@H]2C(=O)NCc2ccncc2)c1	·	·	·	·	·	0	·
CC(C)(C)c1cc(C(=O)NNC(=O)Nc2cccc(Cl)c2)n(Cc2ccccc2)n1	51*	5	i	i	1	71*	79*
N=c1ccn2c(n1)O[C@H]1[C@@H](CO)[C@H](O)O[C@H]12	-24	3	i	i	-1	-3	·
Brc1cc2c(cc1Br)OCCOCCOCCOCCO2	37	-3	i	i	-5	0	·
O=[N+]([O-])c1ccc(N2CCN(Cc3ccccc3)CC2)c2c1no[n+]2[O-]	-26	·	·	·	12	98*	12
O=C(Nc1cccc([N+](=O)[O-])c1)c1ccccc1	2	-9	i	i	-1	2	·
CCOc1ccc(Cl)cc1-c1cc(C(=O)Nc2cc(OC)ccc2OC)[nH]n1	·	·	·	·	·	0	·
C=CCn1c(C)nnc1SCC(=O)Nc1oc(C)c2c(C)n[nH]c(=O)c12	7	0	i	i	-1	0	·
Cc1cccc(C)c1OCC(=O)Nc1cccc(S(=O)(=O)N2CCCCCC2)c1	-2	·	·	·	0	-1	·
O=C(N/N=C(\CC(=O)c1cccs1)C(F)(F)F)c1ccncc1	-2	-1	i	i	0	10	·
CCOC(=O)C1(CCOC)CCN(C/C=C/c2ccccc2OC)CC1	-16	4	i	i	0	90*	49*
COc1cccc(CN2CCN(CC(=O)NCCc3ccccc3)CC2)c1	9	-1	i	i	0	0	·
CCC(C)C(NC(=O)C1CCC(C)CC1)C(=O)Nc1ccc(OC)cc1OC (stereo unspecified)	-20	-3	i	i	-4	1	·
Cc1ccc(NS(=O)(=O)c2ccc(C3CCCCC3)cc2)cc1	-59	3	i	i	-1	73*	78*
CCOc1ccc(S(=O)(=O)Nc2ccc(C(=O)N3CC(C)OC(C)C3)cc2)cc1 (stereo unspecified)	-19	0	i	i	36	-1	·
COc1ccc(OC)c(Nc2nc(-c3cccc([N+](=O)[O-])c3)nc3ccccc23)c1	-3	-5	i	i	0	2	·
Cc1ccc(C(=O)NC2CCCc3c2cnn3-c2ccc(F)cc2F)cn1 (stereo unspecified)	·	·	i	i	·	52*	91*
COC(=O)C1CN(C(=O)COc2ccc(Cl)cc2C)c2ccccc2O1 (stereo unspecified)	10	0	i	i	3	0	·
O=C(CN1C(=O)NC2(CCCCC2)C1=O)NCCCSc1ccccc1	-3	1	·	i	2	0	·
CC1CCC(NC(=O)CCS(=O)(=O)c2ccc3c(c2)NC(=O)C(C)S3)CC1 (stereo unspecified)	-3	-3	i	i	-1	2	·
COc1ccc(CCNc2ncnc3[nH]ncc23)cc1OC	6	0	i	i	1	1	·

Screening data from PubChem BioAssay.
